Records with an inconclusive call do not appear. Where a call stands in place of a potency, no number is given. Activity calls are given as the source filed them. Calls come from the whole dose curve; as a rule, active = well fitted inhibition curve with a large enough effect; inconclusive = small, poorly fitted or top-dose-only effect; inactive = no such curve, though single readings can be large or run the other way.
target: Luciferin 4-monooxygenase (Photinus pyralis) (UniProt P08659); experiment: Confirmatory firefly luciferase (FLuc) qHTS assay for identification of artifact compounds; settings: purified FLuc enzyme, luminescence, 5 min; series mostly up to 38.9 µM
Text: PI: Alexander Tropsha Ph.D. UNC Eshelman School of Pharmacy University of North Carolina, Chapel Hill, North Carolina Hits from high-throughput screening (HTS) of chemical libraries are often false positives due to their interference with the assay detection technology. In response to this problem, we generated the largest publicly available library of chemical liabilities and developed a free webtool to predict HTS artifacts, both of which are described herein. More specifically, we generated, curated, and integrated HTS datasets for thiol reactivity, redox activity, and luciferase (firefly and nano) activity. Using these curated datasets, we developed and validated several Quantitative Structure-Interference Relationship (QSIR) models to predict nuisance behavior. […] These models were employed for virtual profiling of the National Center for Advancing Translational Science's (NCATS) in-house library, and 256 compounds for each assay were selected for the experimental validation of nuisance behavior. The BA for these external predictions ranged from 58 to 78% for compounds within the applicability domains of the models. […] The models developed in this study, along with aggregation models previously developed by our group (SCAM Detective) were implemented in "Liability Predictor," an online tool which may be used as part of chemical library design or for triaging HTS hits. Both the models and the curated datasets are publicly available at https://liability.mml.unc.edu/.
PROTOCOL TABLE SEQUENCE No. (e.g., 1, 2, 3, etc.); […] (e.g., Cells, Incubation, Reagent, etc.); VALUE; DESCRIPTION. 1; Reagent; 3 uL; Luciferase substrate mixture. 2; Compounds and control; 16 nL; Kalypsis pin tool (Wako USA) equipped with a 1536-well pin head. 3; Incubation; 15 min. 4; Reagent; 1 uL; Luciferase enzyme. 5; Incubation; 5 min. 6; Detection; Luminescence, ViewLux microplate reader. NOTES (numbers refer to Sequence numbers above) 1. 3 uL of luciferase substrate mixture containing D-luciferin and ATP (final concentrations of 10 uM and 10 uM, respectively) in assay buffer (10 mM Mg-acetate, 0.01% Tween-20, 0.05% bovine serum albumin, 50 mM Tris acetate, pH 7.6) was dispensed into all wells of a 1536-well assay plate (solid-bottom white plate; Greiner Bio One, Monroe, NC). 2. A Wako Pin-tool (Wako Automation, Richmond, VA) was used to transfer 16 nL of compounds (consisting of 7-plates in qHTS format, final concentration range 18.3 nM to 114 uM) or control PTC124 (final concentration range 1.22 nM to 40 uM). 3. 15 min. incubation at room temperature protected from light. 4. 1 uL of luciferase enzyme (final concentration 10 nM, Photinus pyralis luciferase) or buffer was dispensed for a final assay volume of 4 uL. 5. Plates were centrifuged (121xg, 15 seconds) and incubated for 5 minutes. 6. Samples were read for luminescence on a ViewLux CCD imager (PerkinElmer). Data were normalized to no-enzyme (0% activity) and no-inhibitor (DMSO; 100%) controls and the resulting percent inhibition data were fitted to a 4-parameter Hill equation using NCATS in-house software.
Potency is the fitted concentration of half-maximal effect.

Q: For `Cc1ccc(-c2nc(S(=O)(=O)c3ccc(Cl)cc3)c(N3CCCCC3)o2)cc1`, which Potency is on record?
A: inactive

Q: With `COc1ccc(NC(=O)C2CCCN(S(=O)(=O)c3cccc4nonc34)C2)cc1Cl` (stereo not given) as the compound, how does the Potency read?
A: inactive

Q: How did the Potency turn out when `CCOc1ccccc1NC(=O)CSc1nc2c(oc3ccccc32)c(=O)n1-c1ccc(F)cc1` was run?
A: inactive

Q: With `O=C(Nc1cc(Cl)ccc1Cl)c1cc(S(=O)(=O)NCCc2ccccc2)ccc1F` as the compound, how does the Potency read?
A: inactive

Q: For `Cc1cccc(NC(=O)COC(=O)CCCC2=NS(=O)(=O)c3ccccc3N2)c1`, which Potency is on record?
A: inactive

Q: For `Nc1nc2nc(-c3ccc(Cl)cc3)cc(C(F)(F)F)n2n1`, which Potency is on record?
A: inactive

Q: Which Potency does the source give for `O=C(C1CCC(CNS(=O)(=O)c2cccc3cccnc23)CC1)N1CCCCC1` (stereo not given) here?
A: inactive

Q: `COCCn1c(C)cc(O)c(C(c2ccc(OC)cc2)N2CCN(c3ccccc3)CC2)c1=O` (stereo not given) was tested. Which Potency did it give?
A: inactive

Q: For `Cc1ccccc1CNC(=O)C(C)N(c1ccccc1)S(C)(=O)=O` (stereo not given), which Potency is on record?
A: inactive

Q: Which Potency does the source give for `COc1ccc(NC(=O)C(C)n2nc(-c3cc(C)ccc3C)c3c(c2=O)CCCC3)cc1` (stereo not given) here?
A: inactive

Q: For `CC(=O)Nc1sc2c(c1-c1ccc(Cl)cc1)CCNC2`, which Potency is on record?
A: inactive

Q: For `CC(C)(C)C(=O)OCC(=O)[C@H]1CC[C@H]2[C@@H]3CCC4=CC(=O)CC[C@]4(C)[C@H]3CC[C@]12C`, which Potency is on record?
A: inactive

Q: How did the Potency turn out when `CCOC(=O)c1ccccc1Nc1cc(C)nc2nc(-c3ccco3)nn12` was run?
A: inactive

Q: With `Cc1ccc(NC(=O)c2ccc3[nH]c(C)cc(=O)c3c2)cc1` as the compound, how does the Potency read?
A: inactive

Q: `C[C@@H]1CC2(OC3C[C@@]4(C)C5=CC[C@H]6C(C)(C)C(O[C@@H]7OC[C@@H](O)[C@H](O)[C@H]7O)CC[C@@]67C[C@@]57CC[C@]4(C)C31)OC(O)C1(C)OC21` (stereo not given in full) was tested. Which Potency did it give?
A: inactive

Q: How did the Potency turn out when `COc1ccc2cc3cc(C(=O)N4CCN(c5ccccc5F)CC4)oc3nc2c1` was run?
A: inactive

Q: Which Potency does the source give for `CC(C)(C)OC(=O)N1CCC[C@H]1C(=O)N1CCC(C(=O)N[C@H](Cc2ccccc2)C(=O)NCc2ccc(F)cc2)CC1` here?
A: inactive

Q: `O=C(NCCS(=O)(=O)N1CCN(c2ccc(F)cc2)CC1)C1CC(=O)N(c2ccc(F)cc2)C1` (stereo not given) was tested. Which Potency did it give?
A: inactive

Q: Which Potency does the source give for `Ic1ccc(Nc2nc(NCCN3CCOCC3)nc(N3CCOCC3)n2)cc1` here?
A: inactive

Q: For `CC1(C)OC2CC(=O)OCC23C1CC(=O)C1(C)C3CC[C@@]2(C)[C@H](c3ccoc3)OC(=O)C3OC312` (stereo not given in full), which Potency is on record?
A: inactive

Q: `CCN(C(=O)Cn1nc(Cc2cccnc2)c2ccccc2c1=O)c1cc(C)ccc1C` was tested. Which Potency did it give?
A: inactive

Q: With `CC1=CC23C(=O)C(C=C(CO)[C@@H](O)[C@]2(O)[C@H]1O)[C@H]1[C@@H](C[C@H]3C)C1(C)C` (stereo not given in full) as the compound, how does the Potency read?
A: inactive

Q: `CC(C)c1ccc(Cn2c(COc3ccccc3)nc3ccccc32)cc1` was tested. Which Potency did it give?
A: inactive

Q: `Nc1ncnc2c1ncn2[C@@H]1O[C@H](COP(=O)(O)OP(=O)(O)OC[C@H]2OC(O)[C@H](O)[C@@H]2O)[C@@H](O)[C@H]1O` (stereo not given in full) was tested. Which Potency did it give?
A: inactive

Q: Which Potency does the source give for `Nc1ccc(F)cc1F` here?
A: inactive

Q: With `CCOC(=O)c1c(C)[nH]c(C)c1S(=O)(=O)N1CCC(C(=O)N2CCN(c3ccccc3)CC2)CC1` as the compound, how does the Potency read?
A: inactive

Q: Which Potency does the source give for `CCOC(=O)c1c(S(=O)(=O)NCC(=O)N2CCN(c3cc(C)ccc3C)CC2)c(C)n(C)c1C` here?
A: inactive

Q: With `NCCCNCCCCNCCCNC(=O)CCc1ccc(O)cc1` as the compound, how does the activity change, negative = inhibition read?
A: 2.14% [at 7.25 µM] (inactive)

Q: Which Potency does the source give for `Cc1c(CCNC(=O)Cc2ccc(F)cc2)sc2nc(-c3ccc(F)cc3)nn12` here?
A: inactive

Q: Which Potency does the source give for `COc1ccc(C2C(C(=O)Nc3ccccc3)=C(C)Nc3c(C(=O)Nc4ccccc4)cnn32)cc1` (stereo not given) here?
A: inactive

Q: `COc1ccc(C(=O)Nc2ccc3oc(-c4cccnc4)nc3c2)cc1` was tested. Which Potency did it give?
A: inactive

Q: `CC(C)Nc1ccc(-c2nc(-c3ccccn3)no2)cc1[N+](=O)[O-]` was tested. Which Potency did it give?
A: 3.44 µM (active)

Q: How did the Potency turn out when `O=S(=O)(Nc1cccc2cccnc12)c1ccccc1` was run?
A: inactive

Q: For `CCOC(=O)c1c(C)[nH]c(C)c1S(=O)(=O)N1CCC(C(=O)NCc2ccc(OC)cc2)CC1`, which Potency is on record?
A: inactive

Q: Which Potency does the source give for `CN[C@@H]1[C@@H](O[C@H]2O[C@H](CO)[C@@H](N)[C@H](O)[C@H]2O)O[C@H]2C[C@@H](N)[C@@H](O[C@H]3[C@H](O)[C@@H](O)[C@H](N)C[C@@H]3N)O[C@@H]2[C@@H]1O` here?
A: inactive

Q: `CC1CCCCN1S(=O)(=O)c1cc2c3c(c1)CC(=O)N3CCC2` (stereo not given) was tested. Which Potency did it give?
A: inactive

Q: `CCOc1ccccc1NC(=O)N(Cc1ccc(C)o1)C1CCN(C(C)=O)CC1` was tested. Which Potency did it give?
A: inactive

Q: For `O=C1CCc2cc([S+](=O)([O-])NC3CCOCC3)ccc2N1`, which Potency is on record?
A: inactive

Q: How did the Potency turn out when `Cc1ccc2oc(C(=O)Nc3ccc(S(=O)(=O)N(C)c4ccccc4)cc3)cc(=O)c2c1` was run?
A: inactive

Q: Which Potency does the source give for `Cc1nc(-c2ccc(Cl)cc2)sc1CCNC(=O)c1ccco1` here?
A: inactive

Source: PubChem BioAssay AID1845227 (National Center for Advancing Translational Sciences (NCATS), 2023)
